Measured values as given in publication PMC11574364.

Experiments:
Experiment in all cases: protein domain microarray probed with biotinylated miRNA; Domain array: 20 mM Tris-HCl pH 7.4, 200 mM KCl, 0.2 mM EDTA, 0.05% NP40, 2 ug/ul heparin, overnight 4 C. ORF array: PBS pH 7.0 with RNase inhibitor, 100 ng RNA; high values mean tight binding
Conditions in all cases: ssRNA
KHSRP(1-4) = target: T1, KHSRP(1-4) (Homo sapiens, UniProt Q92945)
T1 sequence: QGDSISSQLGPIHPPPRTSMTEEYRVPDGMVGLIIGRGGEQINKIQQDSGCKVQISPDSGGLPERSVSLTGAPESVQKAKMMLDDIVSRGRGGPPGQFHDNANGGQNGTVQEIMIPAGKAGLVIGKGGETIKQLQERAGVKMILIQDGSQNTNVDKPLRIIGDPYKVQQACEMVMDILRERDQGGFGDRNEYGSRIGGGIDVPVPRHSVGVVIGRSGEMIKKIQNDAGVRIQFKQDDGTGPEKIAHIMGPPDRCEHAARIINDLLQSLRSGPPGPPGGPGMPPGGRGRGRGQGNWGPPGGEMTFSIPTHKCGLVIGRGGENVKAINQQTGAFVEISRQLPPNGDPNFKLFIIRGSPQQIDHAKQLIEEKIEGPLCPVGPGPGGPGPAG

RBMS2 = target: T2, RBMS2 (Homo sapiens, UniProt Q15434)
T2 sequence: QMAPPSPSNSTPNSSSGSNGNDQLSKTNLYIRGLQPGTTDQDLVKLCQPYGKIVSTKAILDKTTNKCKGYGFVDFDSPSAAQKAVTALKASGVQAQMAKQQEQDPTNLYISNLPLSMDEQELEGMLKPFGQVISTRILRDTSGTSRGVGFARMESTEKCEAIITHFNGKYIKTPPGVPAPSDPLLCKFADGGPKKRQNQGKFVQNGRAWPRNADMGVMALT

RALY = RALY (Homo sapiens, UniProt Q9UKM9)
Sequence of RALY (Q9UKM9 1-115): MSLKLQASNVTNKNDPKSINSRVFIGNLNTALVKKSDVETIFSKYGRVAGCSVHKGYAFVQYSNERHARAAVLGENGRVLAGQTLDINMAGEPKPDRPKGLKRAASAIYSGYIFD

U1SNRNPBP = target: T3, U1SNRNPBP (Homo sapiens, UniProt Q16560)
T3 sequence: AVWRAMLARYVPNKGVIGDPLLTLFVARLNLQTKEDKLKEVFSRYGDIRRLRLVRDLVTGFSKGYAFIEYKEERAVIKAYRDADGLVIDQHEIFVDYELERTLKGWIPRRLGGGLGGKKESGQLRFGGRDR

RBM47 = target: T4, RBM47 (Homo sapiens, UniProt A0AV96)
T4 sequence: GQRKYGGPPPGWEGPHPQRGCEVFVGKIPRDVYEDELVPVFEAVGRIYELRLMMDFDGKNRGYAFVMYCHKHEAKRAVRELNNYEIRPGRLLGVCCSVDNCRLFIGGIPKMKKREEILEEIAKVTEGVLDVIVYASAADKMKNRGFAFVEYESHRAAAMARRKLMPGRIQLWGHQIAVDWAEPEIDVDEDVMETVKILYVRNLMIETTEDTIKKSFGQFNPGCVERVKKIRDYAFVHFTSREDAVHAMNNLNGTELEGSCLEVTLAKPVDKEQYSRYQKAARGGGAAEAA

STRBP(1) = target: T5, STRBP(1) (Homo sapiens, UniProt Q96SI9)
T5 sequence: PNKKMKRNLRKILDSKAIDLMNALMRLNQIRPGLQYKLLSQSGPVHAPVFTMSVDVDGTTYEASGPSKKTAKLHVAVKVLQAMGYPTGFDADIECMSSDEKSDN

RBM25 = RBM25 (Homo sapiens, UniProt P49756)
Sequence of RBM25 (P49756 67-185): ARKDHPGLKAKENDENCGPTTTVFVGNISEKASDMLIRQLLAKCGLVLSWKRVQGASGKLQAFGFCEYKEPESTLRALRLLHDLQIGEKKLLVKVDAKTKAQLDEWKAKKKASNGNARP

RBM21 = target: T6, RBM21 (Homo sapiens, UniProt Q9H6E5)
T6 sequence: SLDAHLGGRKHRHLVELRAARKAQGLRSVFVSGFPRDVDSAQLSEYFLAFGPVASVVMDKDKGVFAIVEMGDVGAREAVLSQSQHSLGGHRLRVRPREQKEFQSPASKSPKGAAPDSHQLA

SART3 = target: T7, SART3 (Homo sapiens, UniProt Q15020)
T7 sequence: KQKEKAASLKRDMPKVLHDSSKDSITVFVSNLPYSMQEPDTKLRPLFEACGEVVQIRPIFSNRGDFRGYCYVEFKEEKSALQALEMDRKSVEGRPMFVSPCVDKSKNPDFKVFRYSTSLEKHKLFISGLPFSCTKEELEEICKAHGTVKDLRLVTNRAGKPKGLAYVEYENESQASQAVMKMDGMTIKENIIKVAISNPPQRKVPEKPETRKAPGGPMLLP

STAU1(1) = STAU1(1) (Homo sapiens, UniProt O95793)
Sequence of STAU1(1) (O95793 52-182): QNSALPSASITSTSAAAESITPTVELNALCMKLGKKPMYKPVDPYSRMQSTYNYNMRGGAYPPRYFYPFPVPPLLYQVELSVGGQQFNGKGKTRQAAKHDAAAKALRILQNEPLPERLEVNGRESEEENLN

Sequence	binding signal (KHSRP(1-4)) [fluorescence intensity]	binding signal (RBMS2) [fluorescence intensity]	binding signal (RALY) [fluorescence intensity]	binding signal (U1SNRNPBP) [fluorescence intensity]	binding signal (RBM47) [fluorescence intensity]	binding signal (STRBP(1)) [fluorescence intensity]	binding signal (RBM25) [fluorescence intensity]	binding signal (RBM21) [fluorescence intensity]	binding signal (SART3) [fluorescence intensity]	binding signal (STAU1(1)) [fluorescence intensity]
UGAGGUAGUAGGUUGUAUAGUU	419 ± 11.8	24.7 ± 2.59	789 ± 24.3	–	–	–	–	–	–	–
CAGUGCAAUGAUGAAAGGGCAU	675 ± 8.46	39 ± 3.47	332 ± 5.22	46.4 ± 1.24	26.2 ± 2.96	37.99 ± 0.283	36 ± 0.488	38.1 ± 3.22	29.6 ± 6.57	–
UAGCUUAUCAGACUGAUGUUGA	192 ± 3.5	–	591 ± 33.9	–	–	–	–	–	–	–
UGAGGUAGUAGGUUGUAUGGUU	786 ± 28.3	91.7 ± 4.18	1750 ± 31.6	99.4 ± 1.25	41.2 ± 0.636	62.8 ± 0.686	63.1 ± 0.806	53.6 ± 2.81	51.5 ± 2.31	44.5 ± 1.05
UGAGGUAGUAGGUUGUGUGGUU	992.47 ± 0.686	95.1 ± 1.34	1730 ± 54.9	130 ± 6.12	53 ± 7.04	125 ± 14.3	98.3 ± 20.9	63.5 ± 6.73	113 ± 30.2	69.7 ± 6.19
AGAGGUAGUAGGUUGCAUAGUU	951 ± 76.8	79.9 ± 6.82	1628 ± 11.4	63.6 ± 1.29	29.82 ± 0.276	34.2 ± 1.84	39.5 ± 3.96	34.33 ± 0.0778	36.8 ± 2.71	25.68 ± 0.0778
